From PubChem BioAssay (NCATS)
Results filed as inconclusive are left out. Active and inactive are the calls of the source. Calls come from the whole dose curve; as a rule, active = well fitted curve in the direction sought with a large enough effect; inconclusive = small, poorly fitted or top-dose-only effect, or another doubt; inactive = no such curve, though single readings can be large; an effect the other way counts as inactive or inconclusive.

Legend:
[1] = qHTS to identify inhibitors of the type 1 interferon - major histocompatibility complex class I in skeletal muscle: primary screen against the NCATS LOPAC collection (AID 1347405);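 note: lytic HiBiT luminescence reporting HLA-B protein level; % is set by controls: 0 for no effect and ±100 for the full control effect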
Procedure, shortened: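 Immortalized human C25cl48 myoblasts with HiBiT knocked into endogenous HLA-B*08:01 were stimulated with 4.0 ng/ml IFN-beta and given compounds in a 7-point, 1:4.3 titration from 46 uM final; after 24 hrs, lytic HiBiT luminescence was read.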

[2] = qHTS for inhibitors of adenylyl cyclases using a fission yeast platform: a pilot screen against the NCATS LOPAC library (AID 1347410);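 note: plate controls were DMSO vehicle for no effect and DPI positive control for full effect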
Procedure, shortened: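 S. pombe CHP2027 (AC9-GNAS-PDE4D2) carrying a PKA-repressed fbp1-GFP reporter was exposed to LOPAC compounds (final up to 57 µM) for 18 h at 30C in the dark, in EMM with histidine, lysine and uracil; GFP gain-of-signal read by laser scanning cytometry.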

[3] = molecular target: Lysine-specific demethylase 5B (Homo sapiens) (UniProt Q9UGL1); test: Optimization screen for KDM5B Histone Demethylases FDH coupled qHTS against the LOPAC library (AID 1347166); note: 0% is about no effect
Chain of Lysine-specific demethylase 5B (Homo sapiens) (Q9UGL1 whole entry, looked up): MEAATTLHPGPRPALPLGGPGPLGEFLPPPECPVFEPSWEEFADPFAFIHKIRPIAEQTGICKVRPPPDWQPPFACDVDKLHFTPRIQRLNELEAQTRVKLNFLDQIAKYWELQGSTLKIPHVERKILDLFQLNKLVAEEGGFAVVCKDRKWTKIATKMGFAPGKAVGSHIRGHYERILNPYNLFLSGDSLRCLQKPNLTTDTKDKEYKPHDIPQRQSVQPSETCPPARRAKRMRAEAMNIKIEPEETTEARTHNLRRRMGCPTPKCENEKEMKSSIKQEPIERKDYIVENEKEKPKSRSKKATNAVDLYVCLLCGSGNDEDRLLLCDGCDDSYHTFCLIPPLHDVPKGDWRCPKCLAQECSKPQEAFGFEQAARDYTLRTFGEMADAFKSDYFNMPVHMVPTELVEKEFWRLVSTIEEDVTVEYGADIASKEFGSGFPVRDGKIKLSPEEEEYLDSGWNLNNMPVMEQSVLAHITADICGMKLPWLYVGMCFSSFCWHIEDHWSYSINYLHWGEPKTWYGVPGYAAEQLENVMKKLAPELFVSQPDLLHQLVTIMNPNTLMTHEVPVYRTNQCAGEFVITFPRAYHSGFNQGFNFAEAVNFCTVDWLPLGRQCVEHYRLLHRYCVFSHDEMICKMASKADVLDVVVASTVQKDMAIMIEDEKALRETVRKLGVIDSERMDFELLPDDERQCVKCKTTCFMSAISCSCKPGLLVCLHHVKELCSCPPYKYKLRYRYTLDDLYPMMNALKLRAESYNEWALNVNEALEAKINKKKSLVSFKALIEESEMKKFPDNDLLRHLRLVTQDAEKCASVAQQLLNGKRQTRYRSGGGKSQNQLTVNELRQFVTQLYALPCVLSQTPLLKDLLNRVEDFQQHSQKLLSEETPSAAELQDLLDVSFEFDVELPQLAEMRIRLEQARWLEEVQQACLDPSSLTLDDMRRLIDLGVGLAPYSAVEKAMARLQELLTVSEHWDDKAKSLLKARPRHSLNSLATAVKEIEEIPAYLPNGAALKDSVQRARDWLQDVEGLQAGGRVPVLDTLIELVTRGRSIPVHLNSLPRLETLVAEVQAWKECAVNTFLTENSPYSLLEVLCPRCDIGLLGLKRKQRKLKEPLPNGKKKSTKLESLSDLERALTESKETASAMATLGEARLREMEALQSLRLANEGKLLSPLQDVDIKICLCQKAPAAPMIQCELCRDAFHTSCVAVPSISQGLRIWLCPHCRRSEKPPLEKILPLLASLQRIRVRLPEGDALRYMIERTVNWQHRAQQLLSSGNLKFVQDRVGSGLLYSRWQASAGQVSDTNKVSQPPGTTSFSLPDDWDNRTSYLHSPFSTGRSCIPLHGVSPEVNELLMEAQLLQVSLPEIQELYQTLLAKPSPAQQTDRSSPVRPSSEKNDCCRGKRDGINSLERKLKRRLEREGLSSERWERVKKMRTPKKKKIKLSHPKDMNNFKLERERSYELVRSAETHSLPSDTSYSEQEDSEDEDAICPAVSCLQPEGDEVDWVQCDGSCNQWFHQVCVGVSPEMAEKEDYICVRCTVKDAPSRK
Procedure, shortened: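 KDM5BDeltaAP (200nM final) preincubated 10 min with compound, then 12.5uM H3K4Me3, 25uM a-ketoglutarate, ascorbate, Fe(II), NAD+ and FDH added; 50mM HEPES pH 7.5, 0.01% Tween-20. NADH fluorescence (340/450 nm) change over 30 min, room temperature.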

[4] = qHTS to identify inhibitors of the type 1 interferon - major histocompatibility complex class I in skeletal muscle: primary screen against the NCATS Pharmaceutical Collection (AID 1347407);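 note: luminescence of HiBiT knocked into endogenous HLA-B as interferon-induced MHC class I level; % is set by controls: 0 for no effect and ±100 for the full control effect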
Procedure, shortened: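 Immortalized human myoblasts (C25cl48) with HiBiT knocked into endogenous HLA-B*08:01 were stimulated with 4 ng/ml IFN-beta and treated with compounds (8-point, 1:5, top 46 uM final) for 24 h at 37 C; HiBiT lytic luminescence read.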

[5] = molecular target: Protein phosphatase 1D (Homo sapiens) (UniProt O15297); test: RapidFire Mass Spectrometry qHTS Assay for Modulators of WT P53-Induced Phosphatase 1 (WIP1) (AID 1347424);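 note: amount of dephosphorylated VEPPL-S-QETFS peptide product formed by WIP1; series mostly up to about 63 µM; plate controls were DMSO wells for no effect and GSK830371 inhibitor control at 10 µM for full effect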
Chain of Protein phosphatase 1D (Homo sapiens) (O15297 whole entry, looked up): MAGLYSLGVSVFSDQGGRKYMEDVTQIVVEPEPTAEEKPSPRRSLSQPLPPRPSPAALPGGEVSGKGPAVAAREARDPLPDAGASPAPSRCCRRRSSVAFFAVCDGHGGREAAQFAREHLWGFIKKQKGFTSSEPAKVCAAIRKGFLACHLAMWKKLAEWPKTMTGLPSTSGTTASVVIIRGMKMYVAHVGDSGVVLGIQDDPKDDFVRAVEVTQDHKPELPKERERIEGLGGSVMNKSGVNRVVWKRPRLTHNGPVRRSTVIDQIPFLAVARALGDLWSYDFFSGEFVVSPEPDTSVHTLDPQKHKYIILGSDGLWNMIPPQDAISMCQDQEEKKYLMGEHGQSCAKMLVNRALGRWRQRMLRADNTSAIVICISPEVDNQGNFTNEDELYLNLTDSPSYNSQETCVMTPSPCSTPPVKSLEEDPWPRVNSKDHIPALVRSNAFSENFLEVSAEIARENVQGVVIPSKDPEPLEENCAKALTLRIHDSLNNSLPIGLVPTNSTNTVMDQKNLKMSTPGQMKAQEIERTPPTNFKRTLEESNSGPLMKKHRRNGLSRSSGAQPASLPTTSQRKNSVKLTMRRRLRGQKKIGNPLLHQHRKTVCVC
Procedure, shortened: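 10 nM WIP1 + cpd, 1 h RT; + 2 uM VEPPL-pS-QETFS, 5 min RT; stop 0.5% formic acid; labelled product standard 1 uM; RapidFire MS. Buffer 50 mM Tris pH 7.5, 30 mM MgCl2, 1 mM TCEP.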

[6] = molecular target: Protein phosphatase 1D (Homo sapiens) (UniProt O15297); test: Rhodamine-PBP qHTS Assay for Modulators of WT P53-Induced Phosphatase 1 (WIP1) (AID 1347425); note: % of control where 0% means no effect
Procedure, shortened: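 WIP1 (5 nM final) was preincubated with compound for 1 hour at room temperature. It then dephosphorylated 10 uM VEPPL-pS-QETFS peptide in Tris-HCl pH 7.5 with 30 mM MgCl2. Released Pi was detected by 10 uM Rh-PBP fluorescence (ex 525/em 598 nm) read at 1-min intervals for 11 min, as delta f1 - f0.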

[7] = Validation qHTS assay for inhibitors of Activation Induced Cytidine Deaminase (AID): UDG Counterscreen signal (AID 1347427); note: 0% is about no effect
Procedure, shortened: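 Counterscreen read of UDG activity (2 U/mL, 4/3x) in the FRET deamination format with AID (1 uM, 4/3x), DJC20/DJC23 substrates (250 nM, 4x), 4 h at room temperature. NaOH stop, fluorescence at 560 ex/665 em.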

[8] = molecular target: Single-stranded DNA cytosine deaminase (Homo sapiens) (UniProt Q9GZX7); test: Validation qHTS assay for inhibitors of Activation Induced Cytidine Deaminase (AID): AID signal (AID 1347429); note: % is set by controls: 0 for no effect and ±100 for the full control effect
Chain of Single-stranded DNA cytosine deaminase (Homo sapiens) (Q9GZX7 whole entry, looked up): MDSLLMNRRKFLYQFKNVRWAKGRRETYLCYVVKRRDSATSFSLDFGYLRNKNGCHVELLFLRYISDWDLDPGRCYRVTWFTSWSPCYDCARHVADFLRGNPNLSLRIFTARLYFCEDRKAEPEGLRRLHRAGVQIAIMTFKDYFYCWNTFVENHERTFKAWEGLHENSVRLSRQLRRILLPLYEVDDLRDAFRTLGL
Procedure, shortened: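 AID and UDG were combined and compounds added at final up to 114 uM, then DJC20/DJC23 FRET substrate was added for 4 hr at room temperature. NaOH was then added for 30 min before fluorescence was read at 540/590 nm.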

[9] = Primary qHTS for inhibitors of La Crosse Virus (LACV) - induced cell death in SH-SY5Y cells (AID 1508616); note: potency is the fitted concentration of half-maximal effect;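 for activity change: top concentration of the series differs between compounds; 0% = infected DMSO wells and 100% = uninfected DMSO wells; higher means more rescue of cells from virus-induced death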
Procedure, shortened: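 Luminescent ATP readout (ATPLite 1step, 5 min room temperature) measured rescue from LACV-induced death after 6 days of infection at 0.01 MOI; normalized to infected DMSO wells and uninfected DMSO wells.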

[10] = qHTS to identify inhibitors of the type 1 interferon - major histocompatibility complex class I in skeletal muscle: primary screen against the NCATS Mechanism Interrogation Plate v5.0 (MIPE) Libary (AID 1347411); note: nearly all actives have a fitted effect of over 65% in size; note: potency is the fitted concentration of half-maximal effect;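 for activity change, negative = inhibition: plate controls were vehicle for no effect and reference inhibitor for full effect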
Procedure, shortened: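 Immortalized human C25cl48 myoblasts with HiBit knocked into endogenous HLA-B*08:01 were stimulated with 4.0 ng/ml IFN-beta and exposed to compounds (11-point 1:3 titration, top 46 uM final) for 24 hrs at 37 C; HiBiT lytic luminescence measured.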

CCOC(=O)C1=C(O)C(=O)N(Cc2ccccc2)C1
inactive: Potency [1] | outcome [2]

O=C(c1ccccc1)c1ccc2n1CCC2C(=O)O (stereo unspecified)
inactive: outcome [3] | Potency [1] | Potency [4] | outcome [2] | Potency [5] | outcome [6] | Potency [7] | outcome [8] | Potency [9]

CCOC(=O)C(C)Oc1cccc2c(=O)n(CC(=O)Nc3ccc4c(c3)OCCO4)ccc12 (stereo unspecified)
inactive: Potency [1] | outcome [2] | Potency [10] | Potency [7] | outcome [8] | Potency [9]

O=C1c2ccccc2-c2n[nH]c3cccc1c23
inactive: outcome [3] | outcome [2] | Potency [7] | Potency [9]
active: Potency [10] 16.5 µM

Nc1ccn([C@@H]2O[C@H](CO)[C@@H](O)C2O)c(=O)n1 (stereo partly specified)
active: Potency [9] 0.316 µM
inactive: outcome [3] | Potency [7] | outcome [8]

COCCCN1CCC(NC(=O)c2cc(Cl)c(N)c3c2OCC3)CC1
inactive: Potency [4] | Potency [10] | Potency [5] | outcome [6] | Potency [9]

COc1cc2nc(N3CCN(C(=O)C4CCCO4)CC3)nc(N)c2cc1OC (stereo unspecified)
inactive: Potency [7] | outcome [8]

CN(C)c1ccc2nc3ccc(=[N+](C)C)cc-3sc2c1
inactive: Potency [9]

Cc1ccc(C(=O)c2cc(O)c(O)c([N+](=O)[O-])c2)cc1
inactive: Potency [4] | Potency [5] | outcome [6] | Potency [9]

COC(=O)N[C@H](C(=O)N[C@@H](Cc1ccccc1)[C@@H](O)CN(Cc1ccc(-c2ccccn2)cc1)NC(=O)[C@@H](NC(=O)OC)C(C)(C)C)C(C)(C)C
inactive: Potency [4] | Potency [5] | outcome [6] | Potency [9]

CCOc1cc(CC(=O)N[C@@H](CC(C)C)c2ccccc2N2CCCCC2)ccc1C(=O)O
inactive: Potency [10]

C[Se]CCC(N)C(=O)O (stereo unspecified)
inactive: Potency [10]

O=C1CCc2ccc(OCCCCN3CCN(c4cccc(Cl)c4Cl)CC3)cc2N1
inactive: Potency [4] | Potency [5] | outcome [6] | Potency [9]

CC(C)(S)[C@@H](N)C(=O)O
inactive: activity change, negative = inhibition [10] -26.4% [at 5.1 µM]

CC(=O)Nc1ccc(O)cc1
inactive: Potency [5] | outcome [6]

O=c1oc2cc(O)ccc2s1
inactive: Potency [10]

O=C1NC(=O)C(c2ccccc2[N+](=O)[O-])=C1Nc1ccc(O)c(Cl)c1
inactive: outcome [2] | Potency [7] | outcome [8] | Potency [9]

COC(=O)C1=C(C)NC(C)=C(C(=O)OC(C)C)C1c1cccc2nonc12 (stereo unspecified)
inactive: Potency [5] | outcome [6] | Potency [9]

c1ccc2[nH]c(-c3cscn3)nc2c1
inactive: Potency [4] | Potency [5] | outcome [6] | Potency [9]

O=c1cc(N2CCOCC2)oc2c(-c3ccccc3)cccc12
inactive: outcome [2] | Potency [10] | Potency [7] | outcome [8]

Cc1cc(=O)c2c(O)c3c(O)cc(=O)c4c3c3c(cc(O)c1c23)C(C)(C)C=4O
inactive: Potency [4] | Potency [5] | outcome [6] | Potency [9]
